This note sets out measurements from PubChem BioAssay AID2732 (Emory University Molecular Libraries Screening Center, 2010).

Screen size: about 220,000 compounds; about 8,200 (3.7%) were called active.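 How the source made its calls: active means compounds that reduced the stress-induced luciferase reporter signal by more than about 70% of percent inhibition (limit read from the data); inactive means the rest.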 Many of the other results were omitted from the sample, so actives are more common in it than they were.

A short description of the experiment: inhibitors of CHOP promoter induction, primary screen, cell-based, unfolded protein response, luciferase reporter (AID 2732).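 Further: 0% = tunicamycin plus vehicle and 100% = wells without tunicamycin.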 As to conditions: CHO-K1 CHOP-promoter luciferase, tunicamycin-induced, 15-18 h; at 10 µM; active compounds read high.
For `CCCCCCN=C(CC)c1c(O)n(CCCC)c(=O)[nH]c1=O`, the inhibition (in general, the relative decrease from the control value, in per cent) is 106% (active).

Consider `O=C(CCNS(=O)(=O)c1ccccc1)Nc1ccc(Cl)cc1C(=O)c1ccccc1`, for which the inhibition was -12.3% (inactive).

Turning to `O=C1NC(=O)N(CCc2ccc(F)cc2)C(=O)/C1=C/C=C/c1ccccc1`, the inhibition is 79.8% (active).

In the case of `O=C1NC(=O)N(Cc2ccco2)C(=O)/C1=C\c1ccc(-c2ccc(F)cc2)o1`, the inhibition is 4.85% (inactive).

Regarding `CCN1CCN(c2ccc([N+](=O)[O-])cc2C#N)CC1`, the inhibition is 8.37% (inactive).

For `CC(=C1C(=O)c2ccccc2C1=O)N1CCN(CCN=Cc2c(O)n(C)c(=O)n(C)c2=O)CC1`, the inhibition was -9.11% (inactive).

As to `Cc1ccc2c(c1)C1CN(C)CCC1N2C(=O)Cn1nnc(-c2ccccc2F)n1` (stereo not given), the inhibition is 3.99% (inactive).

Turning to `CN(C)CC1Oc2ccccc2OC1(O)c1ccccc1` (stereo not given), the inhibition is 88.8% (active).

As to `CCCCn1c(O)c(C(CC)=NCc2ccco2)c(=O)[nH]c1=O`, the inhibition was 6.6% (inactive).

Regarding `CCCCCn1c(=O)c(C(=O)Nc2c(C)n(C)n(-c3ccccc3)c2=O)c(O)c2ccccc21`, the inhibition was 89.7% (active).

As for `Cc1ccc(-n2c(-c3ccc([N+](=O)[O-])cc3)nc3ccccc3c2=O)cc1`, the inhibition was -10.7% (inactive).

On to `Cc1ccc(CN2CCCC(C(=O)c3ccc4c(c3)OCO4)C2)cc1C` (stereo not given), for which the inhibition is -2.37% (inactive).

With `Cc1ccnc(-n2c(C)cc(/C=C3\C(=O)NC(=S)N(C)C3=O)c2C)c1`, the inhibition was -16.7% (inactive).

For the compound `CCC1(C)CC(CCNCc2ccc(N(C)C)cc2)(c2ccc(F)cc2)CCO1` (stereo not given), the inhibition was 8.31% (inactive).

`CN1CCN(C(=S)SCC(=O)Nc2ccc(Cl)cc2C(=O)c2ccccc2)CC1`: the inhibition was 35% (inactive).

For `COc1ccc(-n2c(-c3ccccc3)nc3ccccc3c2=O)cc1`, the inhibition was -0.77% (inactive).

On to `C=CCN1CCC2(C)c3cc(O)ccc3CC1[C@@H]2C` (stereo not given in full), for which the inhibition was 9.89% (inactive).

For `CCOC(=O)c1ncn2c1[C@@H]1CCCN1C(=O)c1cc(OC)ccc1-2`, the inhibition is -1.91% (inactive).

Regarding `CCCCC(=O)N/N=C/c1c(O)n(-c2ccccc2)c(=O)[nH]c1=O`, the inhibition is -1.28% (inactive).

For the compound `CC(=O)N1CN2CN(C(C)=O)CC(C(=O)c3ccc(Br)cc3)(C2)C1`, the inhibition is 5.64% (inactive).

As for `COc1ccc(NC(=O)c2cn(CCC#N)nc2-c2ccc([N+](=O)[O-])cc2)cc1`, the inhibition was -2.78% (inactive).

With `COC(=O)N(c1ccc(OC)cc1)P1(=S)OCCC(C)O1` (stereo not given), the inhibition is -1.61% (inactive).

On to `COc1ccc2c(c1O)-c1cccc3c1[C@@H](C2)N(C)CC3`, for which the inhibition is -0.63% (inactive).

Turning to `COc1ccc(CN2C(=O)NC(=O)/C(=C\c3ccc(OC)c(OC)c3OC)C2=O)cc1`, the inhibition is -5.09% (inactive).

In the case of `Cc1ccc(-n2c(C)cc(/C=C3\C(=O)NC(=O)N(C)C3=O)c2C)cc1C`, the inhibition is 78.5% (active).

Regarding `CCCCCn1c(=O)c(C(=O)NCc2ccccn2)c(O)c2ccccc21`, the inhibition was 40.5% (inactive).

On to `O=c1[nH]c(=O)n(CCc2ccc(F)cc2)c(O)c1/C=N/N1CCCCC1`, for which the inhibition was 3.76% (inactive).

In the case of `CN(C)c1ccc(/C=C2\CC3C4CC=C5CC(O)CCC5(C)C4CCC3(C)C2=O)cc1` (stereo not given), the inhibition is 96% (active).

Consider `CCC(=NCCCO)c1c(O)n(-c2ccc(OC)cc2)c(=O)[nH]c1=O`, for which the inhibition was 14.6% (inactive).

Consider `O=C(O)C1C2CCC(O2)C1C(=O)O` (stereo not given), for which the inhibition is -11.8% (inactive).

For the compound `CCN1c2nc3c(C)cccn3c(=O)c2CC2(C(=O)N(C)C(=O)N(C)C2=O)C1C` (stereo not given), the inhibition is 6.18% (inactive).

`O=C(COC(=O)c1ccccc1)Nc1ccc(Cl)cc1C(=O)c1ccccc1`: the inhibition was 80.1% (active).

`CCCCCCCCCCCCn1ccc(=N)cc1`: the inhibition was 90.9% (active).

As for `CCOP(=O)(OCC)C(O)c1ccc(OC)cc1OC` (stereo not given), the inhibition is 1.95% (inactive).

Regarding `CC(c1ccccc1)(c1ccccc1)c1ccncc1`, the inhibition was 34.4% (inactive).

As for `Cc1cc(C=C2C(=O)NC(=O)NC2=O)c(C)n1-c1ccncc1`, the inhibition is 16.7% (inactive).

Regarding `O=C(O)COc1ccccc1/C=C1\C(=O)NC(=O)N(CCC2=CCCCC2)C1=O`, the inhibition is -7.81% (inactive).

As for `O=c1[nH]c(=O)n(CCc2ccccc2)c(O)c1/C=N/N1CCOCC1`, the inhibition is -18.4% (inactive).

Consider `O=C(CSC1c2ccccc2-c2ccccc21)N/N=C/c1ccccc1`, for which the inhibition is 97.3% (active).

As for `COc1cc(C(c2c(O)c3ccccc3oc2=O)c2c(C)n(C)n(-c3ccccc3)c2=O)ccc1O` (stereo not given), the inhibition is 8.54% (inactive).

On to `Cn1c(O)c(C(=Nc2ccc(F)cc2)c2ccccc2)c(=O)n(C)c1=O`, for which the inhibition is 2.66% (inactive).

`CC1(C)Cc2c(C#N)c(N3CCNCC3)nc(-c3ccco3)c2CS1`: the inhibition was 3.49% (inactive).

For `CC(=O)c1c(O)c(C)c(O)c(Cc2c(O)c3c(c(C(=O)/C=C/c4ccccc4)c2O)OC(C)(C)C=C3)c1O`, the inhibition is -9.85% (inactive).

With `COc1ccc(NC(=O)N2CCC3(CC2)OCCO3)c(OC)c1`, the inhibition is 18.7% (inactive).

Regarding `CCC(=O)CC(c1ccc([N+](=O)[O-])cc1)c1c(O)c2ccccc2oc1=O` (stereo not given), the inhibition is -16.6% (inactive).
